Laboratory results published in PubChem BioAssay (NCI).
The panel holds about 83,000 compounds, 20% with a hit somewhere; the sample as a whole holds those more often.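 Negative percent growth values reflect cell death: -40 means 40% of the cells present at the start died, and -100 means all died.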 Unmarked numbers belong to inactive results. Activity calls are given as the source filed them. Rule for the calls: active = growth percent below 10; inactive = the rest.

What was measured:
Assay in all cases: NCI-60 one-dose screen, 48 h (100 = growth as untreated, 0 = no growth, -100 = all killed)
Details in all cases: 10 µM unless noted
[1] = system: T-47D breast
[2] = system: BT-549 breast
[3] = system: MDA-MB-435 melanoma
[4] = system: SW-620 colon
[5] = system: MCF7 breast
[6] = system: HCC-2998 colon
[7] = system: KM12 colon
[8] = system: HCT-116 colon

## CCSc1oc(C)nc1[P+](c1ccccc1)(c1ccccc1)c1ccccc1
[1]
  growth: 14.6%
[2]
  growth: 12.4%
[3]
  growth: 25.3%
[4]
  growth: 32.9%
[5]
  growth: 13.7%
[6]
  growth: 29.5%
[7]
  growth: 8.25% (active)

## CC1(C)CC[C@]2(C(=O)N[C@H](CO)Cc3ccccc3)CC[C@]3(C)C(=CC[C@@H]4[C@@]5(C)CCCNC(C)(C)[C@@H]5CC[C@]43C)[C@@H]2C1
[1]
  growth: 69.8%
[2]
  growth: 89.9%
[3]
  growth: 73.4%
[4]
  growth: 79.8%
[5]
  growth: 83.9%
[8]
  growth: 44.4%
[7]
  growth: 96%

## Cc1ccc(C)c(/C=C2\CN(C(=O)OC(C)(C)C)C/C(=C\c3cc(C)ccc3C)C2=O)c1
[1]
  growth: 61.4%
[2]
  growth: 85.5%
[3]
  growth: -9.21% (active)
[4]
  growth: 18.5%
[5]
  growth: 23.3%
[6]
  growth: 52.2%
[7]
  growth: 16.7%

## CN(Cc1cnc2nc(N)nc(N)c2n1)c1ccc(C(=O)NC(CCC(=O)O)C(=O)O)cc1Br (centres undefined)
[1]
  growth: 44.3%
[2]
  growth: 61.9%
[3]
  growth: 39.5%
[4]
  growth: 28.6%
[5]
  growth: 19%
[8]
  growth: 19.8%
[7]
  growth: 28.4%

## O=C(Nc1ncc(Cc2cc(C(F)(F)F)ccc2Cl)s1)c1cccs1
[1]
  growth: 31.9%
[2]
  growth: 46.9%
[3]
  growth: 1.23% (active)
[4]
  growth: 47%
[6]
  growth: 64.5%
[7]
  growth: 29.5%

## CC1(C)N=C(N)N=C(N)N1c1ccc(CCCCc2ccccc2)c(Cl)c1
[1]
  growth: 15.8%
[2]
  growth: -16% (active)
[3]
  growth: 27.8%
[4]
  growth: 20.5%
[8]
  growth: 13.9%
[6]
  growth: -43.9% (active)
[7]
  growth: -79.7% (active)

## CN(C)S(=O)(=O)Oc1ccc(-c2sc3cc(OS(=O)(=O)N(C)C)ccc3c2C(=O)c2ccc(OCCN3CCCCC3)cc2)cc1
[1]
  growth: 44.8%
[2]
  growth: 79.6%
[3]
  growth: 78.6%
[4]
  growth: 30.5%
[8]
  growth: 40.8%
[6]
  growth: 89.2%
[7]
  growth: 73.7%

## O=C(N/N=C\c1cccc([N+](=O)[O-])c1)N/N=C/c1cccc([N+](=O)[O-])c1
[1]
  growth: 97.2%
[2]
  growth: 108%
[3]
  growth: 108%
[4]
  growth: 103%
[8]
  growth: 108%
[6]
  growth: 109%
[7]
  growth: 107%

## C#CCn1cnc2cnc(Nc3cccc(NC(=O)C=C)c3)nc21
[1]
  growth: 66% [6.25 µM]
[2]
  growth: 60.9% [6.25 µM]
[3]
  growth: 60.6% [6.25 µM]
[4]
  growth: 91.2% [6.25 µM]
[8]
  growth: 86.4% [6.25 µM]
[6]
  growth: 97.9% [6.25 µM]
[7]
  growth: 91.9% [6.25 µM]

## Fc1ccc(Cn2cc(CSc3nc4ccccc4o3)nn2)cc1
[1]
  growth: 85.3%
[2]
  growth: 103%
[3]
  growth: 102%
[4]
  growth: 101%
[8]
  growth: 92.3%
[6]
  growth: 109%
[7]
  growth: 97.6%

## S=c1[nH]c(=S)c2c(-c3ccccc3)c(-c3ccccc3)oc2[nH]1
[1]
  growth: 91.4%
[2]
  growth: 119%
[3]
  growth: 97.3%
[4]
  growth: 101%
[5]
  growth: 94.3%
[6]
  growth: 101%
[7]
  growth: 102%

## CC1CCN(C(=S)SCC(=O)NC(=O)c2ccccc2)CC1
[1]
  growth: 84.7%
[2]
  growth: 106%
[3]
  growth: 106%
[4]
  growth: 105%
[8]
  growth: 109%
[7]
  growth: 97%

## O=P(O)(O)OCC1OC(n2cnc3c(NCc4ccco4)ncnc32)C(O)C1O (centres undefined)
[1]
  growth: 42.5%
[2]
  growth: -12.3% (active)
[3]
  growth: 16.2%
[4]
  growth: 14.8%
[8]
  growth: -31.1% (active)
[6]
  growth: 0.214% (active)
[7]
  growth: 44.1%

## CS(=O)(=O)Nc1cc(-c2ccc3ncc(C#N)c(Nc4ccc(F)c(Cl)c4)c3c2)cnc1Cl
[1]
  growth: -13.3% (active)
[2]
  growth: -14.5% (active)
[3]
  growth: 2.34% (active)
[4]
  growth: 5.69% (active)
[8]
  growth: 4% (active)
[6]
  growth: 6.92% (active)
[7]
  growth: 8.82% (active)

## COc1ccc(-c2nc(/C=C3\C(=O)N(C)c4ccccc43)c3ccccn23)cc1
[1]
  growth: 76%
[2]
  growth: 104%
[3]
  growth: 104%
[4]
  growth: 84.7%
[5]
  growth: 61.9%
[7]
  growth: 93.7%

## Cc1ccc(-c2csc(N(C(=O)N3CCN(c4cc5c(cc4F)c(=O)c(C(=O)O)cn5C4CC4)CC3)c3ccccc3)n2)cc1
[1]
  growth: 13%
[2]
  growth: -2.16% (active)
[3]
  growth: 14.9%
[4]
  growth: 19.1%
[8]
  growth: 6.17% (active)
[6]
  growth: 13.1%
[7]
  growth: 4.3% (active)

## CSc1nn2c(-c3ccc4ccccc4c3)ccnc2c1C#N
[1]
  growth: 18.8%
[2]
  growth: 44%
[3]
  growth: -63.6% (active)
[4]
  growth: 9.09% (active)
[8]
  growth: -38.1% (active)
[6]
  growth: 52.2%
[7]
  growth: 5.75% (active)

## Cc1cccc(N2CCC(=O)NC2=S)c1
[1]
  growth: 105%
[2]
  growth: 104%
[3]
  growth: 106%
[4]
  growth: 103%
[8]
  growth: 93.2%
[6]
  growth: 95.4%
[7]
  growth: 107%

## COc1ccccc1C(=O)Nc1cccc(NC(=O)c2ccoc2C)c1
[1]
  growth: 45.1%
[2]
  growth: 44%
[3]
  growth: -15.8% (active)
[4]
  growth: 28.2%
[8]
  growth: 15.3%
[6]
  growth: 67.2%
[7]
  growth: 21.1%

## C=CC(=O)Nc1ccc(Nc2nccc(-c3ccc(N4CCCC4)c(C#N)c3)n2)cc1
[1]
  growth: 41.5%
[2]
  growth: 45.6%
[3]
  growth: -11.8% (active)
[4]
  growth: 3% (active)
[5]
  growth: 9.75% (active)
[6]
  growth: 31.5%
[7]
  growth: 14.6%

## O=C(N/N=C\c1ccccc1S(=O)(=O)O)N/N=C/c1ccccc1S(=O)(=O)O
[1]
  growth: 102%
[2]
  growth: 118%
[3]
  growth: 105%
[4]
  growth: 91.9%
[8]
  growth: 106%
[6]
  growth: 104%
[7]
  growth: 94.1%

## O=C1Nc2c(C(=O)O)cccc2/C1=N/c1n[nH]c(=S)s1
[1]
  growth: 68.4%
[2]
  growth: 116%
[3]
  growth: 88.4%
[4]
  growth: 88.1%
[6]
  growth: 103%
[7]
  growth: 75.4%

## O=C(/C=C/C12c3ccccc3C(c3ccccc31)C1C(=O)NC(=O)C12)c1ccc(Br)cc1 (centres undefined)
[1]
  growth: 36.8%
[2]
  growth: 46.1%
[3]
  growth: 18.5%
[4]
  growth: 15.3%
[6]
  growth: 95.3%
[7]
  growth: 55.5%

## Cc1ccc(C2CC(c3nc(-c4ccc(Cl)cc4)oc3C)=NN2C(=O)c2ccncc2)cc1 (centres undefined)
[1]
  growth: 77.7%
[2]
  growth: 96%
[3]
  growth: 88.7%
[4]
  growth: 93.4%
[8]
  growth: 94.8%
[6]
  growth: 97.6%
[7]
  growth: 88.3%

## O=C(O)c1ccc(-c2ccc(/C=N/Nc3nc(Nc4ccccc4)nc(N4CCCCC4)n3)o2)cc1
[1]
  growth: 63.7%
[2]
  growth: -4.12% (active)
[3]
  growth: 83.2%
[4]
  growth: 86.6%
[8]
  growth: 57.8%
[6]
  growth: 74.7%
[7]
  growth: 61.7%

## Cc1cccc2c1C[C@@]1(C2=O)C(c2ccc(C(C)(C)C)cc2)=NOS1=O (some centres undefined)
[1]
  growth: 70.2%
[2]
  growth: 104%
[3]
  growth: 109%
[4]
  growth: 100%
[8]
  growth: 91.6%
[6]
  growth: 109%
[7]
  growth: 91.9%

## COc1cccc(Nc2ncnc3cc(NC(=O)CCl)ccc23)c1
[1]
  growth: -32.6% (active)
[2]
  growth: -28.7% (active)
[3]
  growth: -82% (active)
[4]
  growth: -73.6% (active)
[8]
  growth: -53.8% (active)
[6]
  growth: 23%
[7]
  growth: -68.5% (active)

## COc1cc2c(c(OC)c1OC)C(=O)CC(c1cccc(NC(=O)c3ccc(C#N)cc3)c1)O2 (centres undefined)
[1]
  growth: 8.42% (active)
[2]
  growth: 43.7%
[3]
  growth: 74%
[4]
  growth: 95.9%
[8]
  growth: 62%
[6]
  growth: 101%
[7]
  growth: 70.9%

## O=S(=O)(Nc1cc(Sc2cccc3cccnc23)c(O)c2ccccc12)c1ccccc1
[1]
  growth: -26% (active)
[2]
  growth: 31.4%
[3]
  growth: 11.3%
[4]
  growth: -67.8% (active)
[8]
  growth: -15.2% (active)
[6]
  growth: 36.9%
[7]
  growth: 13.6%

## CCN(CC)CCN1C(=O)c2cccc3c(/C=C/CN4C(=O)c5cccc6cccc(c56)C4=O)ccc(c23)C1=O
[1]
  growth: 94.8%
[2]
  growth: 89.8%
[3]
  growth: 103%
[4]
  growth: 90.4%
[8]
  growth: 95.5%
[6]
  growth: 105%
[7]
  growth: 63.6%

## COc1ccc(/C=C/c2ccc3ccccc3n2)c(OC)c1
[1]
  growth: 72.8%
[2]
  growth: 67.8%
[3]
  growth: -5.31% (active)
[4]
  growth: 38.1%
[8]
  growth: 62.3%
[6]
  growth: 72.4%
[7]
  growth: 52.5%

## CCCCCCCCCCCCCOC(=O)c1c(C)[nH]c(/C=C2\N=C(c3ccc[nH]3)C=C2OC)c1C
[1]
  growth: 27.2%
[2]
  growth: 51.5%
[3]
  growth: 19.2%
[4]
  growth: 3.08% (active)
[8]
  growth: 11.3%
[6]
  growth: 22.8%
[7]
  growth: 12.7%

## O=C1Nc2ccccc2/C1=C/c1cccn1C(=O)c1ccc(Cl)s1
[1]
  growth: -31.3% (active)
[2]
  growth: 65%
[3]
  growth: 89.8%
[4]
  growth: 56.4%
[8]
  growth: 34.6%
[7]
  growth: 4.36% (active)

## COc1ccc2c(c1)c(-c1nc(-c3c[nH]c4ncccc34)cs1)cn2CCCN1CCOCC1
[1]
  growth: 31.7%
[2]
  growth: 52.2%
[3]
  growth: 47%
[4]
  growth: 21.2%
[8]
  growth: 25.3%
[6]
  growth: 65.5%
[7]
  growth: 17%

## CC(=O)OC[C@]12CC[C@@H]([C@@H](C)c3nnc(-c4ccncc4)o3)[C@@H]1[C@H]1CC[C@@H]3[C@@]4(C)CC[C@H](OC(C)=O)C(C)(C)[C@@H]4CC[C@@]3(C)[C@]1(C)CC2
[1]
  growth: 66.5%
[2]
  growth: 74.6%
[3]
  growth: 87%
[4]
  growth: 66.3%
[8]
  growth: 45.2%
[6]
  growth: 101%
[7]
  growth: 93.5%
